The structures appear in SMILES notation.

For this experiment, the target named is Albumin (Bos taurus) (UniProt P02769). Nature of the experiment: compounds binding labelled BSA control protein – biochemical, small-molecule microarray, Alexa647 label, 635/667 nm fluorescence, artefact control for SMM control protein annotation, profiling panel (AID 1118).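 Also: score merges 667 nm emission intensity and signal-to-noise per printed compound spot.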 The settings on record: BSA-A647 binding, fluorescence 635 nm, higher = more signal.
Chain of Albumin (Bos taurus) (P02769 whole entry, looked up): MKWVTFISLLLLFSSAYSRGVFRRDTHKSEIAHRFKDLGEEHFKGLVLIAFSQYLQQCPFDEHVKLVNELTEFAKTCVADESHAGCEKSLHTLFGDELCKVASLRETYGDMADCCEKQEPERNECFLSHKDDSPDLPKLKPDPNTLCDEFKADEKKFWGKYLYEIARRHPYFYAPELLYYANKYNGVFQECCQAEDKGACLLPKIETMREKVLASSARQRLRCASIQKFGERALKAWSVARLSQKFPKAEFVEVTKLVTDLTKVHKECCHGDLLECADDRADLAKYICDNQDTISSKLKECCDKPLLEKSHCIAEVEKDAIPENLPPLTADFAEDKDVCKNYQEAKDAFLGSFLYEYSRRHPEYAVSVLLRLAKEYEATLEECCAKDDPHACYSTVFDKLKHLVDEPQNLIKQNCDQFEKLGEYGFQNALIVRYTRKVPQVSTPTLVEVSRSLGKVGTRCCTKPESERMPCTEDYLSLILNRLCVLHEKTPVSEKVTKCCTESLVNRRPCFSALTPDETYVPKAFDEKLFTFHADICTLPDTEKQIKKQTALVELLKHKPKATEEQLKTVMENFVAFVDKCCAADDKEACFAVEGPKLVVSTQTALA
`Cc1ccccc1C(O)C1C=CC2C(=O)N(C)C(=O)C2N1N(c1ccccc1)c1ccccc1` (stereo not given) displayed a composite z-score of 0.25.
For `COc1ccc([Si](C)(C)[C@@H]2[C@@H](CC(=O)N(CCO)Cc3ccccc3)O[C@]3(C(=O)N(Cc4cccc(N5C(=O)c6cccc7cccc5c67)c4)c4ccccc43)[C@H]2C)cc1`, the composite z-score is -0.0059.
For `C=C[C@@H](COC(C)=O)N(C(=O)OC(C)(C)C)S(=O)(=O)c1ccc(Br)cc1` the value was 0.321.
As to `C=C(COC)/C(=C/C[C@H](OC(C)=O)c1ccc(OCCO)cc1)c1cc(C(=O)OC)ccc1OC`, the composite z-score was -0.115.
For `Cc1ccc(S[C@]2(C(=O)NCC(F)(F)F)CC(=O)N(Cc3ccccc3C(F)(F)F)[C@@H]2c2ccc(CO)cc2I)cc1` the value was 0.88; for `COC(=O)[C@@]1(Cc2ccc(F)cc2)[C@H]2c3cc(C(=O)N4CCCC4)n(CCc4ccc(O)c(O)c4)c3C[C@H]2CN1C(=O)c1ccccc1`, 0.601.
As to `COCCOC(=O)N1C(=O)[C@@]2(c3cc(C#CCC(C(=O)OC)C(=O)OC)ccc31)[C@H](C(=O)N1CCc3cc(OC)c(OC)cc3C1)[C@H]1C(=O)O[C@H](c3ccccc3)[C@H](c3ccccc3)N1[C@@H]2c1ccc(OCCO)cc1`, the composite z-score is -0.525.
For `COc1ccc(CCN2C(=O)[C@@]3(Cc4ccccc42)c2ccccc2C(=O)N(Cc2ccccc2OC)[C@H]3c2ccc(CO)cc2)cc1` the value was 0.282; for `CN(C)CCCNC(=O)[C@@]1(c2ccc([N+](=O)[O-])cc2)CC(=O)N(CC23CC4CC(CC(C4)C2)C3)[C@@H]1c1ccc(CO)cc1I`, 0.685.
For `CCCC[C@@H]1C[C@H]1[C@@H](NC(=O)c1cccs1)c1ccc(C(F)(F)F)cc1`, the composite z-score was -0.999.
The value for `COC(=O)C1=CC(CCCO)=CC(C2CC2)N(C)C=C1C(=O)OC` (stereo not given) was 1.04; that for `CC(=O)c1ccc(C(O)C2C=CC3C(=O)N(c4ccccc4)C(=O)C3N2Nc2ccc(C#N)cc2)cc1` (stereo not given) was 0.962.
The value for `COCCOC(=O)N1C(=O)[C@@]2(c3cc(C#CC4=CCCCC4)ccc31)[C@H](c1ccc(OCCO)cc1)N1[C@H](c3ccccc3)[C@H](c3ccccc3)OC(=O)[C@H]1[C@@H]2C(=O)NC[C@H](O)c1ccccc1` was -0.298.
In the case of `CCCC[C@@H]1C[C@H]1[C@@H](NC(=O)Cc1ccccc1)c1ccc(-c2ccccc2)cc1`, the composite z-score stood at 0.83.
Take `CCCCN1CC=CC23O[C@@H]4/C=C\CCC(C)OC(=O)C4[C@H]2C(=O)N(C(CO)C(C)C)[C@@H]3C1=O` (stereo not given in full): the composite z-score came out at 0.751.
For `CO[C@H]1O[C@H](CO)[C@@H](OC(=O)Nc2ccccc2-c2ccccc2)[C@H](OC(=O)Nc2ccc3c(c2)OCO3)[C@H]1OC(=O)Nc1ccc2c(c1)OCO2` the value was 0.902; for `C=CCN1C(=O)[C@@]2(O[C@@H](CCn3cc([C@H](O)c4ccccc4)nn3)[C@H]([Si](C)(C)c3ccc(OC)cc3)[C@H]2C)c2cc(N3CCC3=O)ccc21`, 0.292; for `C=CCN1C(=O)[C@@]2(CCS(=O)(=O)c3ccccc3)N=C(c3ccc(OCCCO)cc3)O[C@H]2c2ccccc21`, -0.567.
Turning to `COC(=O)CCCCCCC(=O)Nc1ccc(NC(=O)CCCC[P+](c2ccccc2)(c2ccccc2)c2ccccc2)cc1`, the composite z-score was -0.637.
For `CC(CO)N1C(=O)[C@@H]2[C@H]3C(=O)OCC=C[C@H]3OC23C=CCN(C(C)(C)C)C(=O)[C@@H]13` (stereo not given in full) the value was -0.0964; for `[N-]=[N+]=Nc1ccccc1[C@@H]1OC(c2ccc(OCCCO)cc2)=N[C@]1(Cc1ccccc1)C(=O)NCC(O)CO` (stereo not given in full), 0.937.
The value for `CC1CC/C=C\[C@H]2OC34C=CCN(c5ccc(Cl)cc5)C(=O)[C@H]3N(CCCCCO)C(=O)[C@]4(C)C2C(=O)O1` (stereo not given in full) was -1.08; that for `C=CCC(OC(C)=O)[C@@H]1[C@@H](N(Cc2cccc3ccccc23)C(=O)c2cccc3ccccc23)c2cc(OCCCO)ccc2N1C(=O)c1ccc(-c2ccccc2)cc1` (stereo not given in full) was -0.0704; that for `CN1C(=O)C2C=CC(C(O)c3ccccn3)N(N(c3ccccc3)c3ccccc3)C2C1=O` (stereo not given) was 0.206.
For `CC(C)(C)N1CC=CC23O[C@@H]4C=CCCOC(=O)C4[C@H]2C(=O)N(CCO)[C@@H]3C1=O` (stereo not given in full), the composite z-score was -0.0163.
In turn, `Cc1ccc(S[C@]2(C(=O)NCCCN(C)C)CC(=O)N(C3CCCCC3)[C@@H]2c2ccc(CO)cc2)cc1` displayed a composite z-score of 0.156.
The value for `CCOc1cc(C(O)C2C=CC3C(=O)N(c4ccccc4)C(=O)C3N2Nc2ccc(C#N)cc2)ccc1O` (stereo not given) was 0.876; that for `COCCOC(=O)N1C(=O)[C@@]2(c3cc(C#Cc4ccc(OC)cc4)ccc31)[C@H](C(=O)Nc1nc3ccccc3s1)[C@H]1C(=O)O[C@H](c3ccccc3)[C@H](c3ccccc3)N1[C@@H]2c1ccc(OCCO)cc1` was -0.0497.
The value for `O=C1O[C@H](c2ccccc2)[C@H](c2ccccc2)N2[C@H]1[C@@H](C(=O)NC[C@H](O)c1ccccc1)[C@]1(C(=O)Nc3ccc(C#CCCO)cc31)[C@H]2c1ccc(OCCO)cc1` was 0.834; that for `CCC(CC)C(O)C1C=CC2C(=O)N(c3ccccc3)C(=O)C2N1Nc1ccc(C(C)C)cc1` (stereo not given) was 0.682; that for `C=CCC(OC(C)=O)[C@@H]1[C@@H](N(Cc2cccc3ccccc23)C(=O)Cc2ccc(OC)cc2)c2cc(OCCCO)ccc2N1C(=O)c1ccc2ccccc2n1` (stereo not given in full) was 0.249.
For `C=C(C)c1cc2c(c(CCCCCC)n1)[Si](C(C)C)(C(C)C)OC2` the value was -0.923.
As to `COCCOC(=O)N1C(=O)[C@@]2(c3cc(C#CC4=CCCCC4)ccc31)[C@H](c1ccccc1OCCO)N1[C@H](c3ccccc3)[C@H](c3ccccc3)OC(=O)[C@H]1[C@@H]2C(=O)Nc1nc2ccccc2s1`, the composite z-score was determined as 0.526.
For `O=C1NC(=O)C2C1C=CC(C(O)c1cccc3ccccc13)N2Nc1ccc(Cl)cc1Cl` (stereo not given) the value was 0.205; for `CN(C)C(=O)[C@@]1(Cc2ccccc2CN=[N+]=[N-])N=C(c2ccc(OCCCO)cc2)O[C@H]1c1ccccc1CN=[N+]=[N-]`, 0.936.
